Measurements published in PubChem BioAssay (Tox21).
A number with no mark means an inactive call. Results filed as inconclusive are left out. A call without a number means that no potency is given here. Active and inactive are the calls of the source. Unless noted, calls come from the whole dose curve; as a rule, active = well fitted curve in the direction sought with a large enough effect in the repeat runs; inconclusive = weak or mixed curves; inactive = no such curve, though single readings can be large; an effect the other way counts as inactive or inconclusive.

Assays:
[1] = molecular target: Thyrotropin receptor (Homo sapiens) (UniProt P16473); experiment: qHTS assay to identify small molecule antagonists of the thyroid stimulating hormone receptor (TSHR) signaling pathway (AID 1259385; calls by dose curve; note: nearly all actives have a fitted effect of over 20% in size)
Outline: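 TSHR-HEK293 cells were plated and held 18 h at 37C/5% CO2, then given compound plus Ro20-1724 and stimulated with TSH at 1.5 ng/mL final. After 30 min at room temperature, cAMP was detected with cAMP-d2/anti-cAMP-cryptate (1 h) by fluorescence.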

[2] = qHTS assay to identify small molecule agonists of the estrogen receptor alpha (ER-alpha) signaling pathway in the presence of an antagonist - cell viability counter screen (AID 1259386);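 note: series mostly up to about 92 µM; cells exposed to compounds for 22 h at 37 °C before the viability read; nearly all actives have a fitted effect of over 30% in size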
Outline: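 Using estrogen-depleted VM7Luc4E2 cells, the 15-concentration compound series was applied together with 10.0nM ICI-182,780 and incubated 22hr at 37C/5% CO2. Cell viability was then scored by CellTiter-Fluor.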

[3] = molecular target: Progesterone receptor (Homo sapiens) (UniProt P06401); experiment: qHTS assay to identify small molecule agonists of the progesterone receptor (PR) signaling pathway (AID 1346784; calls by dose curve; note: nearly all actives have a fitted effect of over 30% in size)
Outline: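 Seed PR-UAS-bla HEK 293T cells (2% charcoal-stripped FBS), incubate 6 hr at 37C; add compounds in DMSO, 16 hr at 37C; add LiveBLAzer B/G substrate, 2 hr RT; read fluorescence intensity.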

[4] = qHTS assay to identify small molecule agonists of the progesterone receptor (PR) signaling pathway - cell viability counter screen (AID 1346799; calls by dose curve; note: nearly all actives have a fitted effect of over 45% in size)
Outline: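 Using the same plates as the PR reporter screen, HEK293T PR-UAS-bla cells received compounds for 16 hr at 37C and were then lysed with CellTiter-Glo; luminescence was read 30 min later at room temperature.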

[5] = qHTS assay to identify small molecule antagonists of the TGF-beta/Smad signaling pathway - cell viability counter screen (AID 1346824); note: nearly all actives have a fitted effect of over 50% in size
Outline: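 SBE-bla HEK 293T cells were plated overnight at 37 C, then given compounds in DMSO plus TGF-beta1 (added as 0.25 ng/mL solution) for 5 hr. After the bla read, CellTiter-Glo was added to the same wells and luminescence read after 30 min at room temperature.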

[6] = Human pregnane X receptor (PXR) small molecule agonists, qHTS cell viability counter screen (AID 1346977); note: nearly all actives have a fitted effect of over 50% in size
Outline: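 After a 5hr pre-incubation, PXR-Luc HepG2 cells received compounds plus positive control in DMSO and were kept 24hr at 37C. Cell viability was quantified by fluorescence from CellTiter-Fluor added for the final hour.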

[7] = Caspase-3/7 induction in HepG2 cells by small molecules, qHTS assay (AID 1346978); note: nearly all actives have a fitted effect of over 15% in size
Outline: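 Wild-type HepG2 cells (2,000/well) were settled 5 h at 37 C, 5% CO2, then exposed to compounds in DMSO for 17 h. Caspase-3/7 activity was read by luminescence 30 min after adding Caspase-Glo 3/7 reagent at room temperature.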

[8] = Caspase-3/7 induction in CHO-K1 cells by small molecules, qHTS cell viability counter screen (AID 1346979); note: nearly all actives have a fitted effect of over 35% in size
Outline: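 Multiplexed with Caspase-Glo 3/7 in CHO-K1 cells, this counter screen added CellTiter-Fluor after 16hr of compound exposure and recorded fluorescence 1hr later.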

[9] = Caspase-3/7 induction in CHO-K1 cells by small molecules, qHTS assay (AID 1346980); note: nearly all actives have a fitted effect of over 15% in size
Outline: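 Wild-type cells were seeded at 1,500 per well and settled 5 hr at 37 C, 5% CO2, then exposed to DMSO-dissolved compounds for 17 hr. Caspase-Glo 3/7 reagent was added, and luminescence was read after 30min at room temperature.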

[10] = Caspase-3/7 induction in HepG2 cells by small molecules, qHTS cell viability counter screen (AID 1346981); note: series mostly up to about 92 µM; nearly all actives have a fitted effect of over 30% in size
Outline: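 After a 5-hr attachment period at 37 C and 5% CO2, wild-type HepG2 cells received compounds in DMSO. Sixteen hours later CellTiter-Fluor was dispensed and the fluorescent signal quantified after a further hour.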

[11] = molecular target: Nuclear receptor subfamily 1 group I member 2 (Homo sapiens) (UniProt O75469); experiment: Human pregnane X receptor (PXR) small molecule agonists, qHTS assay (AID 1346982); note: nearly all actives have a fitted effect of over 35% in size; note: potency is the fitted concentration of half-maximal effect
Outline: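 Tox21 qHTS; PXR-Luc HepG2; compounds pinned from DMSO; 24 hr, 37 C; ONE-Glo luciferase detection, 30 min room temperature.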

[12] = qHTS assay to identify small molecule agonists of the TGF-beta/Smad signaling pathway (AID 1346859; active = well fitted activation curve with a large enough effect in the signal ratio in the repeat runs, not every such curve was filed as active; the % refers to the signal ratio; note: series mostly up to about 77 µM)
Outline: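 Beta-lactamase reporter activity downstream of Smad binding elements was measured in stably transfected HEK 293T cells; compounds were incubated for 5 hr, substrate for 2 hr at room temperature.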

[13] = molecular target: Thyrotropin-releasing hormone receptor (Homo sapiens) (UniProt P34981); experiment: qHTS assay to identify small molecule antagonists of the thyrotropin-releasing hormone receptor (TRHR) signaling pathway (AID 1346877; active = well fitted inhibition curve with a large enough effect in the repeat runs, not every such curve was filed as active; note: series mostly up to about 51 µM)
Outline: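 Calcium signal in dye-loaded TRHR/HEK293 cells; compounds added 5 min before TRH (1 nM final); fluorescence monitored 3 min at 1 s steps.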

[14] = molecular target: Thyrotropin-releasing hormone receptor (Homo sapiens) (UniProt P34981); experiment: qHTS assay to identify small molecule agonists of the thyrotropin-releasing hormone receptor (TRHR) signaling pathway (AID 1346891; calls by dose curve;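 note: HEK293 cells expressing TRHR with calcium dye readout; series mostly up to about 58 µM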)
Outline: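 Overnight-plated (18 h, 37 °C, 5% CO2) TRHR-Hek293 cells; 2 h calcium dye at 37 °C; compound in DMSO; 3-min kinetic fluorescence read.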

[15] = molecular target: Nuclear receptor subfamily 1 group I member 2 (Homo sapiens) (UniProt O75469); experiment: CYP3A4 induction through human pregnane X receptor (PXR) by small molecules, qHTS assay (AID 1346984); note: nearly all actives have a fitted effect of over 40% in size
Outline: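 Cells (DPX-2; HepG2 with PXR element plus CYP3A4-promoter luciferase) settled 5hr, then were treated 24hr at 37C. A 3hr, 3uM-final Luciferin-IPA step preceded luminescence measurement with One-Glo.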

[16] = molecular target: Nuclear receptor subfamily 1 group I member 2 (Homo sapiens) (UniProt O75469); experiment: Human pregnane X receptor (PXR) activation by small molecules, qHTS assay (AID 1346985); note: nearly all actives have a fitted effect of over 40% in size
Outline: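 DPX-2 cells (HepG2 co-transfected with a PXR response element and a CYP3A4-promoter luciferase construct) were seeded at 2,000 per well, rested 5 hr at 37C, then exposed to DMSO-dissolved compounds for 24 hr. Activation was read as luciferase luminescence.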

[17] = molecular target: Progesterone receptor (Homo sapiens) (UniProt P06401); experiment: qHTS assay to identify small molecule antagonists of the progesterone receptor (PR) signaling pathway (AID 1346795; active = well fitted inhibition curve with a large enough effect in the signal ratio in the repeat runs, not every such curve was filed as active; the % refers to the signal ratio; note: potency is the fitted concentration of half-maximal effect)
Outline: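 Screening used a GripTite HEK293T line with PR-responsive UAS-beta-lactamase. Cells were challenged with compound in the presence of 1 nM R5020 final for 16 hr at 37C; B/G FRET substrate, 2 hr room temperature, fluorescence.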

[18] = qHTS assay to identify small molecule antagonists of the progesterone receptor (PR) signaling pathway - cell viability counter screen (AID 1346798); note: series mostly up to about 92 µM; nearly all actives have a fitted effect of over 50% in size
Outline: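 Measures cytotoxicity in parallel with the PR antagonist reporter read: HEK293T PR-UAS-bla cells get compound and R5020 for 16 hr, and remaining viable cells are quantified by CellTiter-Glo luminescence.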

[19] = qHTS assay to identify small molecule agonists of the TGF-beta/Smad signaling pathway - cell viability counter screen (AID 1346829); note: top concentration of the series differs between compounds; nearly all actives have a fitted effect of over 45% in size
Outline: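 Compound-treated SBE-bla HEK 293T cells (5 hr, 37 C) were assessed for viability with CellTiter-Glo in parallel with the reporter read.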

[20] = molecular target: Nuclear receptor subfamily 1 group I member 2 (Rattus norvegicus) (UniProt Q9R1A7); experiment: Rat pregnane X receptor (rPXR) activation by small molecules, qHTS assay (AID 1346983); settings: rPXR luciferase reporter cells, One-Glo luminescence, 24 h; hits give high values; note: nearly all actives have a fitted effect of over 20% in size
Outline: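 Cell-based rPXR luciferase reporter assay, 2,000 cells per well, rested 5hr at 37 C before compound addition in DMSO, then 24 hr at 37 C. One-Glo reagent was added and luminescence read after 30 min at room temperature.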

Sequence of Progesterone receptor (Homo sapiens) (P06401 whole entry, looked up): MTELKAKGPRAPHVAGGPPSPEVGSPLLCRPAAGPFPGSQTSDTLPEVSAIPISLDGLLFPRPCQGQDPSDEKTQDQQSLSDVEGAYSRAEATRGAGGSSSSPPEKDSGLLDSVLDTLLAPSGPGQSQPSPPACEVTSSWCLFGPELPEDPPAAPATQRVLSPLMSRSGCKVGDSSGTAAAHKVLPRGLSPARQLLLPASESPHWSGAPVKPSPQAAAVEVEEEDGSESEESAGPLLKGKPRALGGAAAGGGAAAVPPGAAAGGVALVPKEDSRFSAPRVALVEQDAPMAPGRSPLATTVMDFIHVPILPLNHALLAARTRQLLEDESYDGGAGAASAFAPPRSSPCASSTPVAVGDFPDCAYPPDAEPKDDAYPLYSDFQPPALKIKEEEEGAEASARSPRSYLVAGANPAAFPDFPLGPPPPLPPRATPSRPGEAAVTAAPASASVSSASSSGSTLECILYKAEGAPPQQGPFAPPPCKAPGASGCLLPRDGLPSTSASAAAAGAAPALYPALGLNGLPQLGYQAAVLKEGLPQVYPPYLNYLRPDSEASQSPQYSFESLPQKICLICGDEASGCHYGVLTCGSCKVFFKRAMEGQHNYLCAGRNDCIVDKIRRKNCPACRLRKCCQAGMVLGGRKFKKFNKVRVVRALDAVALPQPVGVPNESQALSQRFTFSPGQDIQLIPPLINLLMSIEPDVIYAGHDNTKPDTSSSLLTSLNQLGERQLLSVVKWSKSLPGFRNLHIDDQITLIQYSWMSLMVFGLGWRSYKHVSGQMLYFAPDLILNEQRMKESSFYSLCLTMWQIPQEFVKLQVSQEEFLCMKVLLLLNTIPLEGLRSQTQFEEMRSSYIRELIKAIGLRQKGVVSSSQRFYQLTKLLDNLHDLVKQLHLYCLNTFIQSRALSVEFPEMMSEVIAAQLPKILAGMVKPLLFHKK
Sequence of Nuclear receptor subfamily 1 group I member 2 (Homo sapiens) (O75469 whole entry, looked up): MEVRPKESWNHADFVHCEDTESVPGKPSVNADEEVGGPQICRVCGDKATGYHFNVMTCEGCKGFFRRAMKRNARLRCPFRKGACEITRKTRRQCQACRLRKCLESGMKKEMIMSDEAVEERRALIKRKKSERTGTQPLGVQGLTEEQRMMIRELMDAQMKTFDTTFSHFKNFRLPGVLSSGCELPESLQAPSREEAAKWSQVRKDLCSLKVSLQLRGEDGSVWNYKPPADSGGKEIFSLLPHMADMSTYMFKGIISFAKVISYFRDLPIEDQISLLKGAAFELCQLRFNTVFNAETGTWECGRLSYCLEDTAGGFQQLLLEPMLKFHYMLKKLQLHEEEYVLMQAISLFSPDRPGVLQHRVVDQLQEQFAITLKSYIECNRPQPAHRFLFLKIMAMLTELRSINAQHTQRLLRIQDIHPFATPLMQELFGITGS
Sequence of Thyrotropin receptor (Homo sapiens) (P16473 whole entry, looked up): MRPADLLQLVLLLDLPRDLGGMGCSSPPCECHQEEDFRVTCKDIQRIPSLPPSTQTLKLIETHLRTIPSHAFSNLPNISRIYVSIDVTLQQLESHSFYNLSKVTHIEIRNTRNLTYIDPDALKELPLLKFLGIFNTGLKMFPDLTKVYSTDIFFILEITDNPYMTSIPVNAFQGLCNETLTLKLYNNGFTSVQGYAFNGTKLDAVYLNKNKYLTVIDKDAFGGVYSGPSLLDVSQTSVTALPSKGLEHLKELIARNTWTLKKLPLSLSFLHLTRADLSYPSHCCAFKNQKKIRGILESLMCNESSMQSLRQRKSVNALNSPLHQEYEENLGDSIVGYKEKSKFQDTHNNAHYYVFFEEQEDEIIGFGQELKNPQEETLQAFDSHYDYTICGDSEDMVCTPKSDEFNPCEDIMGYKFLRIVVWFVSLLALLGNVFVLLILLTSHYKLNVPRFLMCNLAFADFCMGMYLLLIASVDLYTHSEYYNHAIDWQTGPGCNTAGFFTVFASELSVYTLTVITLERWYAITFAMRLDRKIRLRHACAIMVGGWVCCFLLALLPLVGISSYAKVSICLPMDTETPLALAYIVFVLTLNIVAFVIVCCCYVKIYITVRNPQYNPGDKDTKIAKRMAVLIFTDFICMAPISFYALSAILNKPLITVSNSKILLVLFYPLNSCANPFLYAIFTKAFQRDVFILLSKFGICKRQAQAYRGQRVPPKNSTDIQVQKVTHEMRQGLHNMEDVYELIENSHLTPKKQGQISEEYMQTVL
Sequence of Thyrotropin-releasing hormone receptor (Homo sapiens) (P34981 whole entry, looked up): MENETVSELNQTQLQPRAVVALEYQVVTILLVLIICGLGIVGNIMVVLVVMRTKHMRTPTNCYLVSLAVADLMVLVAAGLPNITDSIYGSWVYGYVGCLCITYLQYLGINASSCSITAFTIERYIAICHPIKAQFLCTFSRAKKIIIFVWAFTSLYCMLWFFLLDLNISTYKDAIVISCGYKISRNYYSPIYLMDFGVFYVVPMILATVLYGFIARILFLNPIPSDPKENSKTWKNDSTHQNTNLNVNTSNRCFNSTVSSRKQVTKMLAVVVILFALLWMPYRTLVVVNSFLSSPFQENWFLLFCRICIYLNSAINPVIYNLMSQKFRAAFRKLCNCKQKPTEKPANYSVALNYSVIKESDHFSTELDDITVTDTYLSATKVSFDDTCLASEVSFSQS
Sequence of Nuclear receptor subfamily 1 group I member 2 (Rattus norvegicus) (Q9R1A7 whole entry, looked up): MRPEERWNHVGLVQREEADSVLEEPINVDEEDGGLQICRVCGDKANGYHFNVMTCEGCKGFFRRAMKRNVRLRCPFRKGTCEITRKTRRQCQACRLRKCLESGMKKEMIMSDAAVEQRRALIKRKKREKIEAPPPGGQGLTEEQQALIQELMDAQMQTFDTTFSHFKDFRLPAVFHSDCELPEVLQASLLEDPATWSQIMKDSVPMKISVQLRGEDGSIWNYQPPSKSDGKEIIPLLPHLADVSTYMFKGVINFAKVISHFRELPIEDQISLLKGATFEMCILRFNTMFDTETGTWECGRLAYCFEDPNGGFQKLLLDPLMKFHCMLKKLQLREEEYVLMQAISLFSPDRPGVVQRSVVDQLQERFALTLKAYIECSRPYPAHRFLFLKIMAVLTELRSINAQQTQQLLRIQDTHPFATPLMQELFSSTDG

Row | SMILES | outcome [1] | Potency [2] | Potency [3] | Potency [4] | outcome [5] | Potency [6] | Potency [7] | Potency [8] | outcome [9] | Potency [10] | Potency [11] | outcome [12] | outcome [13] | outcome [14] | Potency [15] | Potency [16] | Potency [17] | Potency [18] | outcome [19] | max activation [20]
1 | O=C(OCc1ccccc1)C(=O)OCc1ccccc1 | inactive | inactive | inactive | inactive | inactive | inactive | inactive | inactive | inactive | inactive | inactive |  |  |  |  |  |  |  |  | 
2 | NNc1nnc(NN)c2ccccc12 | inactive | inactive |  | inactive | inactive | inactive | inactive | inactive | inactive | inactive | inactive | inactive | inactive | inactive | inactive | inactive |  |  |  | 
3 | O=C(OCC1(COC(=O)c2cccnc2)CCCC(COC(=O)c2cccnc2)(COC(=O)c2cccnc2)C1O)c1cccnc1 | inactive |  | inactive | inactive | inactive |  | inactive | inactive | inactive | inactive | inactive |  |  |  |  |  | inactive | inactive | inactive | 
4 | CCCC(=O)C(C)=O | inactive | inactive |  | inactive | inactive | inactive | inactive | inactive | inactive | inactive | inactive | inactive |  |  |  |  |  | inactive | inactive | 
5 | C[C@@H]1O[C@@H](O[C@@H]2[C@@H](O)[C@H](OCCc3ccc(O)c(O)c3)O[C@H](CO[C@@H]3O[C@H](CO)[C@@H](O)[C@H](O)[C@H]3O)[C@H]2OC(=O)/C=C/c2ccc(O)c(O)c2)[C@H](O)[C@H](O)[C@H]1O | inactive |  |  | inactive | inactive |  | inactive |  | inactive | inactive | inactive | inactive | inactive | inactive |  |  |  |  | inactive | 
6 | C=CCCCCCCCCCCCC | inactive | inactive |  | inactive | inactive | inactive | inactive | inactive | inactive | inactive | inactive |  | inactive | inactive |  |  |  | inactive | inactive | 
7 | CCOc1cc([N+](=O)[O-])c(OCC)cc1N1CCOCC1 | inactive |  | inactive | inactive | inactive |  | inactive |  | inactive |  | 30.6 µM (active) |  | inactive | inactive |  |  | 27.3 µM (active) | inactive | inactive | 
8 | C=CC(OCC)OCC |  | inactive | inactive | inactive | inactive |  | inactive | inactive | inactive | inactive | inactive | inactive | inactive | inactive |  |  | inactive | inactive | inactive | 
9 | C=C1CC/C=C(\C)CC[C@@H]2[C@@H]1CC2(C)C | inactive | inactive |  | inactive | inactive | inactive | inactive | inactive | inactive | inactive | inactive | inactive |  |  |  |  |  |  | inactive | 
10 | CCCC/C=C\CCCCCCCCCC=O | inactive | inactive |  | inactive | inactive |  | inactive | inactive | inactive | inactive |  | inactive | inactive | inactive |  |  |  | inactive |  | 
11 | CCC(C)NC(N)=O (stereo not drawn) | inactive | inactive |  | inactive | inactive | inactive | inactive | inactive | inactive | inactive | inactive | inactive | inactive | inactive |  |  |  | inactive | inactive | 
12 | CC(C)NCC(O)COc1ccc(COCCOC(C)C)cc1 (stereo not drawn) | inactive | inactive |  | inactive | inactive | inactive | inactive | inactive | inactive |  | inactive | inactive | inactive | inactive | inactive | inactive | inactive | inactive |  | -3.07%
13 | CCOCCOCCOCC |  | inactive |  | inactive | inactive | inactive | inactive | inactive | inactive | inactive | inactive | inactive | inactive | inactive |  |  |  | inactive | inactive | 
14 | ClCCCl |  | inactive | inactive | inactive | inactive | inactive | inactive | inactive |  | inactive | inactive |  | inactive | inactive |  |  | inactive | inactive | inactive | 
15 | Brc1ccc(-c2ccccc2)cc1 |  | inactive | inactive | inactive | inactive | inactive | inactive | inactive | inactive | inactive | inactive | inactive |  |  |  |  |  | inactive |  | 
16 | CCC(C)(CCC(C)C)C(=O)O (stereo not drawn) |  | inactive | inactive | inactive | inactive | inactive | inactive | inactive |  | inactive | inactive | inactive |  |  |  |  | inactive |  | inactive | 
17 | CC(C)C[C@H](NC(=O)CNC(=O)[C@H](Cc1ccc(O)cc1)NC(=O)[C@H](CO)NC(=O)[C@H](Cc1c[nH]c2ccccc12)NC(=O)[C@H](Cc1cnc[nH]1)NC(=O)[C@@H]1CCC(=O)N1)C(=O)N[C@@H](CCCN=C(N)N)C(=O)N1CCC[C@H]1C(=O)NCC(N)=O (stereo in doubt) |  | inactive | inactive |  | inactive |  | inactive | inactive | inactive | inactive | inactive | inactive | inactive | inactive |  |  | inactive | inactive | inactive | 
18 | CC[C@H](C)C(=O)O[C@H]1C[C@H](O)C=C2C=C[C@H](C)[C@H](CC[C@@H](O)C[C@@H](O)CC(=O)O)[C@H]21 |  | inactive | inactive | inactive | inactive | inactive | inactive | inactive | inactive | inactive | inactive | inactive |  |  | inactive | inactive | inactive | inactive |  | -0.271%
19 | CC(=O)Nc1ccc(S(=O)(=O)Cl)cc1 |  | inactive | inactive | inactive | inactive |  | inactive | inactive | inactive |  | inactive |  | inactive | inactive |  |  | inactive |  | inactive | 
